Assay results reported in the supplement of paper PMC12494721.
Counter-ions that a name gives are not always drawn.

Key:
Conditions in all cases: incubation time: 27 h, anaerobic, 37 °C;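 for the amine columns active = adjusted P below 0.05 in both replicates with a change the same way and a mean fold change under 0.8 or over 1.25; inactive = the rest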
[1] = test system: Clostridium sporogenes DSM 1664; test: growth (OD595) fold change vs plate DMSO controls (fold change (ratio)); higher = more growth
In short: (§1)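 Growth is the fold change relative to the median of plate DMSO controls. Readings came from anaerobic mGAM cultures in 96-well plates grown for 27 h at 37 °C and read at 595 nm. They were blank-subtracted, corrected for compound background with 20 µM compound solutions in water, and converted to OD with a calibration factor of 5. Values are means of 2 biological replicates, and fold changes above 1.5 were set to NA.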

Escherichia coli IAI1 [2] = test: as above
In short: as §1

[3] = test system: Klebsiella aerogenes DSM 30053; test: as above
In short: as §1

[4] = test system: Ruminococcus gnavus DSM 108212; test: as above
In short: as §1

[5] = test system: Klebsiella aerogenes DSM 30053; test: fold change of Histamine concentration vs plate DMSO controls (fold change (ratio)); higher = more amine produced, active = hit call of the paper (significant change in both replicates, either direction)
In short: (§2)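 Amines were quantified by LC–triple-quadrupole MS in dynamic MRM mode against external calibration curves, with drift correction within each batch. The samples were whole anaerobic mGAM cultures of four gut bacterial strains, grown for 27 h at 37 °C in 80 µL wells and extracted with cold acetonitrile/methanol with 0.1% formic acid, then centrifuged. Values are reported as fold change over DMSO controls on the same plate. The mean of 2 biological replicates is given.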

[6] = test system: Clostridium sporogenes DSM 1664; test: fold change of Tryptamine concentration vs plate DMSO controls (fold change (ratio)); higher = more amine produced, active = hit call of the paper (significant change in both replicates, either direction)
In short: as §2

[7] = test system: Ruminococcus gnavus DSM 108212; test: as above
In short: as §2

Escherichia coli IAI1 [8] = test: fold change of Putrescine concentration vs plate DMSO controls (fold change (ratio)); higher = more amine produced, active = hit call of the paper (significant change in both replicates, either direction)
In short: as §2

[9] = test system: Klebsiella aerogenes DSM 30053; test: as above
In short: as §2

Escherichia coli IAI1 [10] = test: fold change of Cadaverine concentration vs plate DMSO controls (fold change (ratio)); higher = more amine produced, active = hit call of the paper (significant change in both replicates, either direction)
In short: as §2

[11] = test system: Klebsiella aerogenes DSM 30053; test: as above
In short: as §2

[12] = test system: Ruminococcus gnavus DSM 108212; test: fold change of 2-Phenylethylamine concentration vs plate DMSO controls (fold change (ratio)); higher = more amine produced, active = hit call of the paper (significant change in both replicates, either direction)
In short: as §2

| Structure (SMILES) | growth [1] | growth (Escherichia coli IAI1 [2]) | growth [3] | growth [4] | fold change of Histamine concentration [5] | fold change of Tryptamine concentration [6] | fold change of Tryptamine concentration [7] | fold change of Putrescine concentration (Escherichia coli IAI1 [8]) | fold change of Putrescine concentration [9] | fold change of Cadaverine concentration (Escherichia coli IAI1 [10]) | fold change of Cadaverine concentration [11] | fold change of 2-Phenylethylamine concentration [12] |
| --- | --- | --- | --- | --- | --- | --- | --- | --- | --- | --- | --- | --- |
| CCOc1nc2cccc(C(=O)O)c2n1Cc1ccc(-c2ccccc2-c2nnn[nH]2)cc1 [Candesartan] (20 µM) | 1.16 | 0.982 | 1.01 | 1.19 | 0.965 (inactive) | 1.04 (inactive) | 0.975 (inactive) | 0.981 (inactive) | 1 (inactive) | 1.03 (inactive) | 1.01 (inactive) | 0.947 (inactive) |
| CC[N+](C)(CC)CCC[n+]1c(-c2ccccc2)c2cc(N)ccc2c2ccc(N)cc21 [Propidium iodide] (20 µM) | 1.18 | 1.07 | 1.08 |  | 1.07 (inactive) | 1.07 (inactive) | 1.05 (inactive) | 0.99 (inactive) | 1 (inactive) | 1 (inactive) | 0.999 (inactive) | 1.08 (inactive) |
| c1ccc([C@H]2CN3CCSC3=N2)cc1 [Levamisole hydrochloride] (20 µM) | 1 | 0.988 | 0.966 | 1 | 1.07 (inactive) | 0.986 (inactive) | 0.908 (inactive) | 0.967 (inactive) | 1.02 (inactive) | 1.01 (inactive) | 0.994 (inactive) | 0.961 (inactive) |
| C/C=C(/C(=C/C)c1ccc(O)cc1)c1ccc(O)cc1 [Dienestrol] (20 µM) | 1.09 | 1.01 | 1.04 |  | 1.02 (inactive) | 0.782 (inactive) | 0.285 (active) | 1.06 (inactive) | 0.995 (inactive) | 1.02 (inactive) | 1.03 (inactive) | 0.344 (inactive) |
| Nc1nc2[nH]cc(CCc3ccc(C(=O)N[C@@H](CCC(=O)O)C(=O)O)cc3)c2c(=O)[nH]1 [Pemetrexed disodium] (20 µM) | 1.11 | 1.25 | 0.529 |  | 0.471 (inactive) | 1.04 (inactive) | 0.788 (inactive) | 1.07 (inactive) | 0.577 (inactive) | 0.876 (inactive) | 0.663 (inactive) | 0.811 (inactive) |
| O=C(O)[C@H]1/C(=C/CO)O[C@@H]2CC(=O)N21 [Clavulanate potassium salt] (20 µM) | 0.883 | 1.01 | 0.977 |  | 1.02 (inactive) | 1.01 (inactive) | 0.997 (inactive) | 0.96 (inactive) | 1 (inactive) | 1.05 (inactive) | 0.998 (inactive) | 1.02 (inactive) |
| CS(=O)(=O)Nc1ccc([N+](=O)[O-])cc1Oc1ccccc1 [Nimesulide] (20 µM) | 1.01 | 0.991 | 1.03 |  | 1.07 (inactive) | 0.973 (inactive) | 0.972 (inactive) | 1.01 (inactive) | 1.01 (inactive) | 1 (inactive) | 0.991 (inactive) | 0.905 (inactive) |
| O=C1[C@@H]2[C@H]3CC[C@H](C3)[C@@H]2C(=O)N1CCCCN1CCN(c2ncccn2)CC1 [Tandospirone] (20 µM) | 0.973 | 1.04 | 1.03 | 1.06 | 0.981 (inactive) | 0.992 (inactive) | 1.01 (inactive) | 0.989 (inactive) | 0.995 (inactive) | 1 (inactive) | 0.997 (inactive) | 1.06 (inactive) |
| COc1cc(Cc2cnc(N)nc2N)cc(OC)c1OC [Trimethoprim] (20 µM) | 1.03 | 0.272 | 0.472 |  | 0.522 (active) | 0.974 (inactive) | 0.895 (inactive) | 0.829 (inactive) | 1.22 (inactive) | 1.78 (active) | 1 (inactive) | 0.84 (inactive) |
| C[C@@H]1CN(c2c(F)c(N)c3c(=O)c(C(=O)O)cn(C4CC4)c3c2F)C[C@H](C)N1 [Sparfloxacin] (20 µM) | 0.0221 | 0.0499 | 0.286 |  | 0.286 (active) | 0.0593 (active) | 0.763 (active) | 0.942 (inactive) | 1.16 (inactive) | 0.264 (active) | 0.973 (inactive) | 0.829 (inactive) |
| CNC(=O)c1c(I)c(C(=O)NCC(=O)Nc2c(I)c(C(=O)O)c(I)c(C(=O)NCCO)c2I)c(I)c(N(C)C(C)=O)c1I [Ioxaglic acid] (20 µM) | 1.16 | 1.08 | 1.09 | 1.02 | 1.01 (inactive) | 0.978 (inactive) | 1.01 (inactive) | 1.05 (inactive) | 1.06 (inactive) | 1 (inactive) | 1.04 (inactive) | 0.982 (inactive) |
| CC(C)NC[C@@H](O)COc1cccc2ccccc12 [(R) Propranolol hydrochloride] (20 µM) | 1.08 | 0.856 | 0.86 | 0.617 | 1.01 (inactive) | 1.04 (inactive) | 0.95 (inactive) | 0.979 (inactive) | 0.993 (inactive) | 1.01 (inactive) | 0.987 (inactive) | 0.945 (inactive) |
| CCOC(=O)OC(C)OC(=O)[C@@H]1N2C(=O)[C@@H](NC(=O)[C@H](N)c3ccccc3)[C@H]2SC1(C)C (stereo partly specified) [Bacampicillin hydrochloride] (20 µM) | 0 | 1.16 | 1.46 | 0.0946 | 1.02 (inactive) | 0.0203 (active) | 0.0343 (active) | 0.928 (inactive) | 1.07 (inactive) | 1.6 (active) | 1.05 (inactive) | 0.0374 (active) |
| COc1ccc(C(Cl)=C(c2ccc(OC)cc2)c2ccc(OC)cc2)cc1 [Chlorotrianisene] (20 µM) | 1.07 | 0.924 | 0.946 |  | 0.94 (inactive) | 0.978 (inactive) | 1.06 (inactive) | 1.01 (inactive) | 0.998 (inactive) | 1 (inactive) | 1 (inactive) | 1.07 (inactive) |
| CC(C)(c1cc(Br)c(O)c(Br)c1)c1cc(Br)c(O)c(Br)c1 (20 µM) | 0 | 1.04 | 1.05 |  | 0.929 (inactive) | 0.0166 (active) | 0.366 (active) | 0.967 (inactive) | 1.01 (inactive) | 0.996 (inactive) | 1.04 (inactive) | 0.404 (inactive) |
| O=C1CN(/N=C/c2ccc([N+](=O)[O-])o2)C(=O)N1 [Nitrofurantoin] (20 µM) | 1.01 | 0.997 | 0.868 |  | 1.07 (inactive) | 0.931 (inactive) | 0.808 (inactive) | 0.729 (active) | 0.962 (inactive) | 1.81 (active) | 0.997 (inactive) | 0.923 (inactive) |
| Cc1c(C)c2c(c(C)c1O)CCC(C)(COc1ccc(CC3SC(=O)NC3=O)cc1)O2 (stereo unspecified) [Troglitazone] (20 µM) | 1.31 | 0.981 | 1.1 |  | 0.914 (inactive) | 0.721 (active) | 0.696 (active) | 1.01 (inactive) | 0.995 (inactive) | 1.01 (inactive) | 1.01 (inactive) | 0.777 (active) |
| Cc1noc(NS(=O)(=O)c2ccc(N)cc2)c1C [Sulfisoxazole] (20 µM) |  | 1.03 | 1.02 | 1.13 | 1.07 (inactive) |  | 1.01 (inactive) | 1.03 (inactive) | 1.02 (inactive) | 1.04 (inactive) | 1.01 (inactive) | 1 (inactive) |
| Clc1cc(Cl)c(OCC#CI)cc1Cl [Haloprogin] (20 µM) | 0.986 | 0.942 | 0.967 |  | 1.01 (inactive) | 0.977 (inactive) | 0.777 (inactive) | 1.09 (inactive) | 0.953 (inactive) | 1.04 (inactive) | 0.987 (inactive) | 0.861 (inactive) |
| Cc1nnc(SCC2=C(C(=O)O)N3C(=O)[C@@H](NC(=O)Cn4cnnn4)[C@H]3SC2)s1 [Cefazolin sodium salt] (20 µM) |  | 0.0255 | 1.13 | 0.0483 | 0.645 (inactive) |  | 0.0727 (active) | 0.16 (active) | 1.03 (inactive) | 0.613 (active) | 1.05 (inactive) | 0.0761 (active) |
| CN(CCOc1ccc(NS(C)(=O)=O)cc1)CCc1ccc(NS(C)(=O)=O)cc1 [Dofetilide] (20 µM) |  | 0.972 | 1.03 | 0.827 | 1 (inactive) |  | 1.04 (inactive) | 0.989 (inactive) | 0.984 (inactive) | 1.05 (inactive) | 1 (inactive) | 0.998 (inactive) |
| CCOC(=O)C1=C(C)NC(C)=C(C(=O)OC)C1c1cccc(Cl)c1Cl (stereo unspecified) [Felodipine] (20 µM) |  | 1.09 | 1.04 | 0.215 | 0.96 (inactive) |  | 0.876 (inactive) | 1.04 (inactive) | 0.97 (inactive) | 0.893 (inactive) | 1.01 (inactive) | 0.903 (inactive) |
| CCOC(=O)C1=C(COCCN)NC(C)=C(C(=O)OC)C1c1ccccc1Cl (stereo unspecified) [Amlodipine] (20 µM) |  | 1 | 1 | 1.1 | 1.08 (inactive) |  | 0.914 (inactive) | 0.986 (inactive) | 1.03 (inactive) | 1.1 (inactive) | 0.988 (inactive) | 0.918 (inactive) |
| C=CC1=C(C(=O)O)N2C(=O)[C@@H](NC(=O)/C(=N\OCC(=O)O)c3csc(N)n3)[C@H]2SC1 [Cefixime] (20 µM) | 0.286 | 0.0263 | 1.12 |  | 0.931 (inactive) | 0.826 (inactive) | 0.964 (inactive) | 0.484 (active) | 1.03 (inactive) | 2.08 (active) | 1.05 (inactive) | 0.932 (inactive) |
| COc1c(N2C[C@@H]3CCCN[C@@H]3C2)c(F)cc2c(=O)c(C(=O)O)cn(C3CC3)c12 [Moxifloxacin] (20 µM) |  | 0.0497 | 0.193 | 0.00485 | 0.256 (active) |  | 0.205 (active) | 0.828 (inactive) | 0.915 (inactive) | 0.236 (active) | 0.982 (inactive) | 0.215 (active) |
| CO[C@@]1(NC(=O)CSCC#N)C(=O)N2C(C(=O)O)=C(CSc3nnnn3C)CS[C@@H]21 [Cefmetazole sodium salt] (20 µM) | 0 | 0.0115 | 1.16 |  | 1.12 (inactive) | 0.0521 (active) | 0.978 (inactive) | 0.284 (active) | 1.05 (inactive) | 0.941 (inactive) | 1.03 (inactive) | 1.13 (inactive) |
